Compounds with a hit are over-represented: about 1.5% of the library has one in this group of screens.
VCAM1 TNFa inh: inhibitors of TNFa-induced VCAM1 expression, primary screen, imaging, HUVEC, TNFa stimulus, immunofluorescence; HUVEC TNFa-induced VCAM-1 immunofluorescence, high-content imaging; AID 802, 2007; inhibition, % at 2 µM; 95,000 compounds, 0.48% hits;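 active means inhibition above the batch mean plus 3 SD, with images confirmed as a hit by eye, cut at about 37% in these data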;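 further: 0% = TNF-stimulated DMSO wells and 100% = unstimulated control wells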
TNFa cytotox: cytotoxicity in TNFa-stimulated HUVEC, primary screen, cytotoxicity control for VCAM1 expression modulator project, imaging, Hoechst nuclei count. HUVEC TNFalpha-stimulated, Hoechst cell count. cell count reduction, % at 2 µM. 93,000 compounds, 0.17% hits. AID 848, 2007;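 active means cell count reduction exceeding the screen mean by over 5 SD, scaled to untreated wells per plate, cut at about 78% in these data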;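 further: cells counted after 24 h of TNF alpha exposure following the 1 h pretreatment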
IL1B cytotox: cytotoxicity in IL-1B stimulated HUVEC, primary screen, cytotoxicity control for IL-1B NFkB translocation project, imaging, Hoechst nuclear count, IL-1B stimulus; HUVEC cell count loss; cell count reduction, % at 2 µM; 94,000 compounds, 0.41% hits; AID 845, 2007;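 active means cell count reduction more than 3 SD above the screen-wide mean, cut at about 70% in these data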;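 further: normalized per plate to untreated control cells as the no-loss baseline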
IL1B NFkB inh: inhibitors of IL-1B driven NFkB p65 nuclear import, primary screen, imaging, HUVEC, IL-1B stimulus, high-content imaging; HUVEC IL-1B NFkB p65 nuclear translocation imaging; inhibition, % at 2 µM; 94,000 compounds, 0.43% hits;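 active means inhibition above about 30% together with a positive call from visual inspection of the well image, limit read from the data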;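 further: nuclear over cytoplasmic p65 intensity ratio measured by imaging; 0% = IL-1B stimulated DMSO wells and 100% = unstimulated DMSO wells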
IL1B NFkB pot: enhancers of NFkB p65 translocation in HUVEC – imaging, IL-1B stimulus, high-content imaging, primary screen. HUVEC IL-1B NFkB p65 nuclear translocation imaging. activation, % at 2 µM. 94,000 compounds, 0.3% hits. AID 819, 2007;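 active means activation above 40%, about the mean plus 3 SD, also judged a hit on visual image review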;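 further: percent activation is computed from the nuclear over cytoplasmic p65 intensity ratio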
* marks the source's active call; other numbers are inactive results; ? = inconclusive; / = no result shown.

SMILES | VCAM1 TNFa inh | TNFa cytotox | IL1B cytotox | IL1B NFkB inh | IL1B NFkB pot
COc1cccc(Nc2nc(=O)[nH]nc2C)c1 | -30 | -14 | 83* | 18 | -18
O=C(CSc1nn(-c2ccccc2)c(=S)s1)NC(=O)NCc1ccco1 | -7 | -18 | -11 | 7 | -7
CC(C)n1c(SCCCc2ccccc2)nc2c1c(=O)[nH]c(=O)n2C | 7 | -9 | 11 | 38* | -38
Cc1ccc(-c2nnc(-c3ccccc3)o2)cc1 | 32 | 1 | 10 | 72* | -72
Cc1ccc(N/N=C/c2ccc(N3CCOCC3)cc2)cc1C | 67* | / | 3 | -6 | -3
Cc1ccc(C)c(NC(=S)NC(NC(=O)N(C)C)C(Cl)(Cl)Cl)c1 (stereo unspecified) | -5 | -8 | 16 | -1 | 1
O=C(Oc1ccccc1)c1c(Cl)cccc1P(=O)(O)O | 23 | 30 | 0 | -4 | 4
CC(/C=N/NC(=O)c1cc(-c2ccc(Cl)cc2)nc2ccccc12)=C\c1ccco1 | 80* | 58 | 57 | 25 | -25
COc1ccc(C2=Nn3c(nnc3-c3ccncc3)SC2)cc1OC | 3 | -15 | 4 | -2 | 2
COc1ccc(C(=O)N(Cc2ccccc2)Cc2cc3cc4c(cc3[nH]c2=O)OCCO4)cc1 | -6 | 0 | -24 | 72* | -72
c1ccc(-c2nnc(CSc3nncs3)o2)cc1 | 93* | -7 | -4 | -15 | 15
CCOc1ccc(N2C(=O)CC(SC(=NC)Nc3ccc(F)cc3)C2=O)cc1 (stereo unspecified) | -1 | -21 | 40 | -13 | 13
CC(C)n1c(=S)[nH]c2ccccc2c1=O | 1 | 3 | -3 | 36* | -37
O=C(COc1ccccc1F)NC1CCN(Cc2ccccc2)CC1 | -12 | -39 | -5 | -4 | 4
CC(=O)c1cc(F)c(N2CCN(C(=O)COc3ccc(F)cc3)CC2)cc1C | 7 | -6 | 83* | -16 | 16
Cn1c(/C=N/n2cnnc2)nc2ccccc21 | -44 | -22 | 85* | 99* | -99
O=C(Nc1ccccc1)c1nnn(Cc2ccccc2)c1NC(=O)C(F)(F)F | -1 | 2 | -1 | -17 | 17
COC(=O)Sc1nc(N2CCOCC2)c2c(c1C#N)CC(C)(C)OC2 | 41* | -18 | 3 | -31 | 31
CC1CCN(Cc2ccc(NC(=O)CC3Oc4ccccc4NC3=O)cc2)CC1 (stereo unspecified) | 15 | -39 | 11 | -2 | 2
COc1ccc(OCc2nc(N)nc(Nc3ccc(C)cc3)n2)cc1 | 3 | 7 | 3 | 13 | -13
COc1cccc(-c2nc(CS(=O)(=O)CC(=O)N3CCc4ccccc43)c(C)o2)c1 | -20 | 2 | 9 | -6 | 6
O=C(OCc1ccccc1)/C(=C/c1ccc(Cl)cc1)NC(=O)c1ccccc1Cl | 6 | 1 | -69 | -40 | 40*
Cc1cc(C)n(-c2c(F)c(F)c(CO)c(F)c2F)n1 | -4 | -5 | 1 | 3 | -3
Cn1c(N)c(C(=O)COC(=O)CCCc2c[nH]c3ccccc23)c(=O)n(C)c1=O | 0 | -25 | -7 | 2 | -2
CC(C)c1ccc(C2C(C#N)=C(N)N3C(=C2C#N)Sc2ccccc23)cc1 (stereo unspecified) | -4 | -4 | 1 | -2 | 2
SMILES | VCAM1 TNFa inh | TNFa cytotox | IL1B cytotox | IL1B NFkB inh | IL1B NFkB pot
Cc1noc(C)c1COc1ccc(C(=O)OCc2nnc(-c3ccc(Cl)cc3)o2)cc1 | -8 | -7 | -4 | -10 | 10
Cc1ccccc1-n1ncc2c(SCC(=O)NCc3cccs3)ncnc21 | -14 | -19 | -12 | -105 | 105*
CN(C)c1ccc(/C=N/NC(=O)c2ccc(Cl)cc2)cc1 | -1 | -8 | -30 | 50* | -50
COc1cc(SC)ccc1C(=O)Nc1ccc2c(c1)OCCO2 | -18 | -18 | -38 | -45 | 45*
Nc1sccc1C(=O)c1ccc(Cl)cc1 | 92* | -62 | -38 | -18 | 18
Cc1ccc2c(C(=O)CN3CCN(C4CCCCC4)CC3)c(C)[nH]c2c1 | 2 | -10 | 92* | -19 | 19
CC(=O)c1cc(OC(=O)N2CCOCC2)ccc1OC(=O)N1CCOCC1 | 1 | -41 | -20 | 9 | -9
COc1ccc2c(CC(=O)NCc3ccc4c(c3)OCO4)coc2c1 | 3 | -10 | -29 | -25 | 25
O=C1CC(c2ccccc2)Cc2nc(N3CCc4ccccc43)ncc21 (stereo unspecified) | -2 | / | -20 | 4 | -4
COc1ccc(CNC(=O)Cn2nc(C(F)(F)F)c3c2CCC3)cc1 | -22 | -28 | 94* | 35* | -35
CS(=O)(=O)N(CCc1ccccc1)CC(=O)NCC1CCCO1 (stereo unspecified) | 10 | -22 | -2 | -3 | 3
Cc1cccc(C)c1OCC(=O)Nc1oc(-c2ccccc2)c(-c2ccccc2)c1C#N | 0 | -14 | -12 | 49* | -49
Clc1ccc(-n2ncc3c(NCc4ccc5c(c4)OCO5)ncnc32)cc1 | 80* | 28 | -14 | -8 | 8
Cc1nn(-c2ccccc2)c2c1C1(C(=O)N(C(C)C)c3ccccc31)C(C#N)=C(N)O2 (stereo unspecified) | 16 | -36 | 8 | -11 | 11
C/C(=N\Nc1nc2c(s1)CCCC2)c1ccccc1 | 62* | 13 | -14 | -26 | 26
COc1ccc(C(=O)c2ccc(N(C)C)cc2)c(OC)c1 | 8 | -29 | 4 | -13 | 13
CN(CC(=O)NCc1ccncc1)S(=O)(=O)c1ccccc1 | 2 | -14 | -5 | -4 | 4
Nc1n[nH]c(S(=O)(=O)CCCc2ccccc2)n1 | -2 | -13 | -51 | -4 | 5
COc1ccccc1-c1cc(C(=O)N/N=C/c2cccs2)c2ccccc2n1 | 10 | -17 | 21 | -3 | 3
c1ccc2oc(-c3ccc4nc[nH]c4c3)nc2c1 | -14 | -7 | -31 | 52* | -52
Cc1ccc(CCNC(=O)NC(C)(C)C)cc1 | 33 | -4 | 2 | 1 | -1
COc1ccc2[nH]c(=O)c(CN(C(=O)c3ccncc3)C(C)C)cc2c1 | 95* | -77 | 2 | -1 | 1
Cc1ccc(OCCCC(=O)Nc2nncs2)cc1 | -22 | -41 | -1 | -3 | 3
COc1cc(CC(=O)Nc2ncc(C)s2)cc(OC)c1OC | 51* | -23 | 7 | 4 | -4
COc1ccc(S(=O)(=O)NC(CC(=O)NCc2ccco2)C(C)C)cc1 (stereo unspecified) | ? | 100* | / | / | /
COC(=O)c1[nH]c2ccc(Cl)cc2c1NC(=O)CN1CCc2cc(OC)c(OC)cc2C1 | 5 | -45 | -14 | 4 | -4
COc1ccc(CNc2ccc3c(c2)ncn3-c2ccccc2OC)cc1 | -6 | -11 | -16 | 4 | -4

Compound activity (PubChem)
